TGFb inhibitor = TGF-b pathway inhibition. HepG2 CAGA-GFP TGF-b/SMAD3 reporter, GFP fluorescence, 18 h; TGF-beta stimulated, 500 pg/mL final. 410,000 tested, 1.2% active. Potency, µM (series often up to 46.1 µM), inactives show at the top dose activity, negative = inhibition, usual class: inhibitors; further: potency means the concentration at half of the fitted maximal effect; on the % scale 0 is the no-effect control and ±100 the full control effect; nearly all actives have a fitted effect of over 65% in size
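HEPG2 CAGA-GFP reporter cells (1000/well, DMEM with 1% FBS) received compounds, then recombinant TGF-beta at 500 pg/mL final for 18 hours at 37 degrees C. Per-cell GFP summed per well was normalised to unstimulated and stimulated DMSO controls before curve fitting.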
TDP1 cell CPT = DT40-hTDP1 cell growth loss with CPT; chicken DT40 Tdp1-/-;hTDP1 cells + 20 nM CPT, ATP luminescence, 48 h; Potency, µM (highest dose often 46.2 µM), for the others: at the top dose activity change, negative = growth inhibition, most hits filed as inhibitors; 420,000 tested, 12% active; AID 686979; further: potency means the concentration at half of the fitted maximal effect; on the % scale 0 is the no-effect control and ±100 the full control effect; nearly all actives have a fitted effect of over 55% in size
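Chicken DT40 Tdp1-/- cells stably complemented with human TDP1 were seeded at 400 cells/well in medium containing 20 nM camptothecin, exposed to pin-transferred compounds, and grown at 37 °C for at least 48 hr. Viability was read as ATP luminescence.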
TDP1 cell noCPT = qHTS for Inhibitors of human tyrosyl-DNA phosphodiesterase 1 (TDP1): qHTS in cells in absence of CPT | DT40 Tdp1-/- hTDP1 cells, no CPT, ATP luminescence, 48 h | Potency, µM (series often up to 46.2 µM), without a hit: at the highest dose activity change, negative = growth inhibition, actives largely listed as inhibitors | 420,000 tested, 15% active | AID 686978, 2013; further: potency means the concentration at half of the fitted maximal effect; on the % scale 0 is the no-effect control and ±100 the full control effect; nearly all actives have a fitted effect of over 55% in size
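Growth kinetics read by CellTiter-Glo luminescence after ≥48 hr at 37 °C. Cells: DT40 Tdp1-/- stably carrying human TDP1, 400 per well, compound exposure in the absence of CPT (DMSO vehicle).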
HepG2 tox = counter-screen for TGF-b inhibitors: cytotoxicity in HepG2 cells. Potency, µM (top dose mostly 46.1 µM), inactives show at the highest dose activity change, negative = cytotoxicity, hits mostly cytotoxic. HepG2 CAGA-GFP viability, ATP luminescence, 18 h. AID 588856. 410,000 tested, 0.76% active; further: potency means the concentration at half of the fitted maximal effect
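CellTiter-Glo luminescence gave cytotoxicity after 18 hours at 37 degrees C. The cells were HepG2 CAGA-GFP in 1% FBS DMEM, stimulated with 500 pg/mL TGF-beta after compound addition. %Activity was normalised to no-cell wells (complete cell-killing) and DMSO (no toxicity), and curves were fitted and classified.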
IL1B secr inh = inflammasome signaling inhibition, IL-1 beta readout; activity change, % at 57.5 µM; THP-1 LPS/ATP IL-1B secretion, AlphaLISA, 16 h; active compounds read low; 360,000 tested, 4.7% active; in the data active means activity change below about -50%; inconclusive means mostly about -30% to -49%; further: on the % scale 0 is the no-effect control and ±100 the full control effect
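THP-1 cells pretreated 1 hr with compounds (up to 57.5 uM final), then stimulated with LPS (250 ng/mL final) plus ATP (1.25 mM final); secreted IL-1B measured by AlphaLISA after 16 hr, decreased signal indicating inhibition.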
TDP1 inh = TDP1 (human) enzyme inhibition | Q9NUW8 | recombinant TDP1, AlphaScreen DNA substrate cleavage | Potency, µM (highest dose often 130 µM), for inactives: at the top dose activity change, negative = inhibition, usual class: inhibitors | 350,000 tested, 0.28% active | AID 485290; further: potency means the concentration at half of the fitted maximal effect; on the % scale 0 is the no-effect control and ±100 the full control effect; nearly all actives have a fitted effect of over 40% in size
Target sequence (Q9NUW8 whole entry, looked up): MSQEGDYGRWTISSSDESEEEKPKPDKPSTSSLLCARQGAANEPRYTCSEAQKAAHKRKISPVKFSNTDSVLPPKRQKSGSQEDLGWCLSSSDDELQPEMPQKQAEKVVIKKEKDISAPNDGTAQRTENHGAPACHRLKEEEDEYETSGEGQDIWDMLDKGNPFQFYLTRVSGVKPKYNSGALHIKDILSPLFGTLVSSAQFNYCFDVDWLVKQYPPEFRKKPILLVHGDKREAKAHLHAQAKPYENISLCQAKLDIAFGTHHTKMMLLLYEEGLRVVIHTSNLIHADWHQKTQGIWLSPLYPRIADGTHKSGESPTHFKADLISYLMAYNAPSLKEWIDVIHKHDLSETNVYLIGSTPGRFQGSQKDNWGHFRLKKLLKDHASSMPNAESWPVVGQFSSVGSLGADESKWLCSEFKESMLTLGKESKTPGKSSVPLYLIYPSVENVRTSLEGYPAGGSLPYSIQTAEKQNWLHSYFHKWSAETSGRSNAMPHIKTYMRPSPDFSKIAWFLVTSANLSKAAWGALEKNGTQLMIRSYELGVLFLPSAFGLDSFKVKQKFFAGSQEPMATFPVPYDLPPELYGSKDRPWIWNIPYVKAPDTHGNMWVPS
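E. coli-derived human Tdp1, 1 nM final. Cpd preinc 15 min RT; substrate 15 nM final, 5 min RT; AS bead mix 10 ug/ml final, 10 min RT. Signal loss = tyrosine-FITC cleavage. No-enzyme wells = max signal.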
An asterisk follows results filed as active; i = inactive; ? = inconclusive; / = no result given; [ ] = dose if it differs, or a comment. In the library only some 19% were active in any assay of this set; here they are far more common. Unless noted, the call rests on the fitted dose curve; in most records, active means well fitted curve in the direction sought with a large enough effect; inconclusive means small, poorly fitted or top-dose-only effect, or another doubt; inactive means no such curve, though single readings can be large; an effect the other way counts as inactive or inconclusive.

SMILES	TGFb inhibitor	TDP1 cell CPT	TDP1 cell noCPT	HepG2 tox	IL1B secr inh	TDP1 inh
COC(=O)c1ccccc1NC(=O)Cc1nc(-c2ccc(OC)cc2)no1	?	-1.7%	-20.4%	17.8µM*	/	0.0%
Cc1ccc(-c2noc(-c3ccc(N4CCCCC4)c([N+](=O)[O-])c3)n2)cc1	2.7%	?	20.6µM*	-4.5%	/	5.7%
C#CCN(C[C@H]1[C@H](OC(=O)NCCCCCC)[C@H](OC(=O)NCCCCCC)C[C@H]2C(=O)N(c3ccccc3)C(=O)[C@@H]12)S(=O)(=O)c1ccc(C)cc1	-1.7%	?	?	4.4%	?	/
NC(=O)c1ccccc1NC(=O)CN1CCN(Cc2ccc(Cl)cc2Cl)CC1	?	?	23.1µM*	-53.8%	i	2.3%
COC(=O)[C@]12CCCCC=C1N(CCC1=CCCCC1)C(=O)[C@H](CC(=O)N1CCC(c3ccccc3)CC1)C2	/	?	16.4µM*	/	6.5	/
COc1ccc(NC(=O)CSc2nc3c(c(=O)[nH]2)CN(Cc2ccccc2)CC3)cc1Cl	-16.6%	?	?	-18.5%	/	5.7%
O=C(NCc1ccccn1)c1cccc(NS(=O)(=O)c2ccc(Br)cc2)c1	1.1%	?	3.7%	-11.8%	30.2	-0.3%
O=c1[nH]nc(-c2ccc(F)cc2)cc1Cc1ccc(F)cc1	14.5%	?	-17.9%	5.3%	67.2	-1.3%
COc1cccc(NC(=O)C(OC(=O)CNC(=O)c2ccccc2)c2ccccc2)c1 (centres undefined)	/	/	/	/	/	0.3%
COc1ccc(C(C)(C)C)cc1NC(=O)C1C2C=CC(C2)C1C(=O)O (centres undefined)	5.0%	-24.2%	?	0.5%	0.0	-10.0%
COc1ccc(-c2nc(NC(=O)c3n[nH]c(=O)c4ccccc34)sc2C)cc1	0.0%	20.6µM*	9.2µM*	-24.7%	17.6	3.4%
CN(C)c1ccc(CNC(=O)C2Cc3c(-c4ccccc4Oc4ccccc4)ccnc3O2)cc1 (centres undefined)	?	?	?	-29.7%	-7.8	/
Cc1cccc2nc(COc3ccc4ccccc4c3Br)cn12	0.0%	?	23.1µM*	-43.7%	65.5	5.6%
CCCC(=O)C1=C(O)C(C(=O)OC)C(C)(C)CC1=Nc1ccc(N)cc1 (centres undefined)	13.4%	-18.6%	-10.1%	3.5%	2.8	1.9%
COc1cc(/C=C/C(=O)c2ccc(Cl)s2)cc(OC)c1O	?	?	29.1µM*	-84.7%	-105.0*	3.5%
CCOc1ccc(NC(=O)CN(C)C(=O)c2n[nH]c(=O)c3ccccc23)cc1OCC	-27.8%	-13.0%	-11.4%	-28.2%	8.0	4.4%
COc1cc(S(=O)(=O)NCc2ccc3c(c2)OCO3)ccc1F	-3.0%	-18.7%	-5.5%	-6.8%	-0.5	/
COc1ccc(CCNC(=O)c2ccccc2NC(=O)C2=C(C)OCCS2)c(OC)c1	3.1%	20.6µM*	10.3µM*	-13.3%	0.0	5.8%
CCc1nc(SCC(=O)Nc2cc(C)ccc2OC)c2c(C)c(C)sc2n1	11.3%	-6.3%	14.6µM*	-15.9%	3.6	/
COc1ccc(CCNC(=O)Cn2cc(S(=O)(=O)Cc3ccc(F)cc3)c3ccccc32)cc1OC	0.0%	?	20.6µM*	0.9%	/	8.7%
CN1CCN(C(c2ccc(C(F)(F)F)cc2)c2cc(Cl)c3cccnc3c2O)CC1 (centres undefined)	/	/	/	/	/	7.6%
CCOC(=O)c1c(C)oc2ccc(O)c(CN3CCCCC3)c12	-9.4%	?	-29.0%	-34.6%	-69.4*	3.4%
O=S(=O)(c1ccccc1)c1nnn2c1nc(NCc1ccccc1)c1cc(Cl)ccc12	12.1%	18.4µM*	?	3.7%	/	1.0%
Cc1ccc(C(C)C)c(OCCSc2nc(-c3ccccc3F)nc3cc(=O)[nH]n23)c1	-8.4%	?	?	-33.8%	/	/
CCOC(=O)c1ccccc1NC(=O)Cn1c(=O)n(Cc2nc(C)no2)c(=O)c2ccccc21	-14.0%	?	-28.9%	2.3%	/	-2.8%
SMILES	TGFb inhibitor	TDP1 cell CPT	TDP1 cell noCPT	HepG2 tox	IL1B secr inh	TDP1 inh
Oc1[nH]c(=S)sc1C=C1N=c2ccccc2=N1	-0.6%	-2.4%	-24.8%	-12.8%	/	5.7%
CCOC(=O)N1CCN(C(=O)c2ccc3c(c2)NC(=O)/C(=C\c2ccc(OC)c(OC)c2)S3)CC1	?	?	16.4µM*	-35.3%	6.8	1.6%
Cc1c(OCC(=O)N[C@@H](Cc2c[nH]c3ccccc23)C(=O)O)ccc2c1oc(=O)c1ccccc12	6.8%	-18.4%	-11.1%	5.3%	13.5	/
COC(=O)NC(CC(C)=O)c1cccc(C)c1 (centres undefined)	/	/	/	/	/	-3.7%[21 µM]
CCc1ccc(NC(=O)Cn2c(=O)n(-c3cc(C)cc(C)c3)c(=O)c3oc4ccccc4c32)cc1	-14.7%	-2.9%	-17.8%	-17.9%	/	5.1%
O=[N+]([O-])c1cccc2[nH]cnc12	-20.5%	1.5%	-2.0%	-36.1%	/	/
COc1cccc(-n2c(=O)c3c(C)c(C)sc3n(Cc3ccccc3C#N)c2=O)c1	5.4%	6.4%	-18.5%	-3.2%	/	2.9%
O=C(NCc1ccc(F)cc1)n1c(-c2ccccc2)c(P(=S)(c2ccccc2)c2ccccc2)c2ccccc21	/	/	/	/	/	-2.3%
CCn1ccc2c(OCC(=O)Nc3ccccc3C)cccc2c1=O	?	14.6µM*	11.6µM*	-1.1%	/	7.8%
O=C(NCC1(N2CCOCC2)CCCCC1)c1cccc(S(=O)(=O)N2CCc3ccccc3C2)c1	-18.8%	18.4µM*	?	-26.5%	-9.6	2.6%
Cc1cc(C)c(S(=O)(=O)Cc2ccccc2)c(OC(C)C)n1	0.3%	-27.8%	-11.7%	6.3%	11.6	/
Cc1cccc(-c2nc(S(=O)(=O)c3ccc(Cl)cc3)c(N3CCCCCC3)o2)c1	-4.5%	?	?	0.3%	/	4.2%
CC(=O)N1CCCN(Cc2cn(-c3cc(C)ccc3C)nc2-c2ccccc2)CC1	-21.4%	18.4µM*	?	-33.7%	21.8	-2.6%
COc1ccc(/C=C/C(=O)NCC2COc3ccccc3O2)c(OC)c1 (centres undefined)	-2.3%	-30.0%	?	15.7%	-59.4*	2.5%

Assay outcomes as filed in PubChem BioAssay.
